Assay results published in PubChem BioAssay AID1053124 (Broad Institute, 2014).
Measured potencies and affinities stand elsewhere. Unmarked numbers belong to inactive results.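 Rule for the calls: active = cell killing whose fitted half-effect concentration is at most twice the top valid dose tested; inconclusive = flat curve with 30 to 70% killing, or a poor fit; inactive = effect in the rising direction, plus the rest.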

test: viability loss in A549 lung cells – cell-based, ATP luminescence, cherry-pick, set 2, cytotoxicity control, dose response (AID 1053124); conditions: ATP luminescence (CellTiter-Glo), 72 h; series mostly up to 26 µM; activity change, negative = cytotoxicity: at the top concentration;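 note: 0% = neutral control wells and -100% = mitoxantrone 10 µM positive control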

Going from `CC12CC(c3ccccc3O1)C(C(=O)OCc1ccccc1)C(=O)N2` (stereo not drawn) to `CC(C)OP(=O)(O)NC(=O)c1ccccc1`, the “activity change, negative = cytotoxicity” value falls from 0.989% to -10.1%.

With `N#CC1=C(N)Oc2cc(O)ccc2C1c1ccc2c(c1)OCO2` (stereo not drawn) the “activity change, negative = cytotoxicity” value was 15.8%.
